Data reported in PubChem BioAssay AID1626 (SRMLSC, 2009).
In all, about 220,000 compounds went through this assay and about 2,000 (0.91%) were called active. About 2% were inconclusive and are not listed. Only a sample is shown. Measured potencies and affinities stand elsewhere. Values without a mark were called inactive. Rule as the data show it: inconclusive = inhibition above about 80% without an active follow-up result; inactive = below that; test concentration not stated here.

assay: M. tuberculosis H37Rv growth inhibitors, H37Rv strain (AID 1626); details: hits give high values, concentration not given here;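 also: bacteria incubated seven days before Alamar blue readout; 0% = bacteria only wells and 100% = bacteria with antibiotic wells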

In order of falling inhibition:
1. Cc1ccc(S(=O)(=O)NCCC(=O)Nc2ccc(Cl)c(Cl)c2)cc1C  68.7%
2. C#CCn1c(=NC(=O)c2ccc(Br)s2)sc2cccc(OC)c21  49.8%
3. CC1CN(c2ncc(/C=N/NC(=O)c3ccccc3O)s2)CC(C)O1 (centres undefined)  48%
4. COc1ccc(OC)c(CCNC(=O)C(=O)Nc2ccc3nc4n(c(=O)c3c2)CCCCC4)c1  9.2%
5. CCOc1ccc(-c2nnc(-c3ccccc3)o2)cc1  8.69%
6. CCOC(=O)CSC(CC)C(=O)Nc1nnc(CC)s1 (centres undefined)  8.43%
7. c1ccc(OCCOCCN2CCOCC2)cc1  8.38%
8. CNc1nc(N)c(C(=O)C23CC4CC(CC(C4)C2)C3)s1  7.78%
9. CCCCC(=O)Nc1nc(C)c(-c2csc(Nc3ccccc3OC)n2)s1  6.85%
10. COc1cccc(-c2csc(/C(C#N)=C/Nc3cc4oc5ccccc5c4cc3OC)n2)c1  6.75%
11. COc1ccc(-c2csc(/C(C#N)=C/Nc3ccc4c(c3)OCCO4)n2)cc1  5.83%
12. CC(C)(C)OC(=O)COc1cc(O)c2c(=O)cc(-c3ccccc3)oc2c1  5.56%
13. Cn1c(SCCCC(=O)c2ccc(F)cc2)nnc1-c1ccncc1  5.49%
14. COc1cc2c(cc1N/C=C(\C#N)c1nc(-c3ccc(F)cc3)cs1)oc1ccccc12  5.47%
15. O=C(Nc1cccc(S(=O)(=O)NC2=NCCCCC2)c1)c1cc(-c2ccncc2)nc2ccccc12  5.09%
16. CN(CCc1cnn(C)c1)Cc1cn[nH]c1-c1ccc(-c2ccccc2)cc1  3.7%
17. CCCCCC(=O)Nc1nc(C)c(-c2csc(Nc3ccccc3OC)n2)s1  3.41%
18. CC1=C(CCN2CCN(C3CCCC3)C(CCO)C2)C(C)(C)CCC1 (centres undefined)  3.37%
19. CCOC(=O)c1cc(=O)c2ccc(OCC(=O)Nc3ccccc3)cc2o1  3.25%
20. Cc1ccc(SCC(=O)Nc2ccc(N3CCN(c4ccccc4)CC3)c(F)c2)cc1  3.11%
21. CCOC(=O)c1cccc(COC(=O)c2cccc(-c3nnc(-c4ccccc4)o3)c2)c1  2.8%
22. NC(=O)COc1ccc2oc(-c3ccccc3)cc(=O)c2c1  1.94%
23. CC(=O)Nc1ccc(S(=O)(=O)NCCC(=O)Nc2ccc(C)c(Cl)c2)cc1  1.88%
24. COc1ccc(/C=N/N2C(=O)c3ccccc3C2=O)cc1  1.55%
25. CC1=C(CCN2CCN(C(C)C)C(CCO)C2)C(C)(C)CCC1 (centres undefined)  1.16%
26. N#C/C(=C\Nc1ccc2c(c1)OCCO2)c1nc(-c2ccccc2)cs1  -0.56%
27. CCC(C)[C@H](N)c1nnc(SCC(=O)c2ccc(Cl)cc2)o1 (some centres undefined)  -1.21%
28. O=C(NN1CCN(Cc2ccccc2)CC1)c1ccc(Cl)cc1  -1.31%
29. CCCCOc1ccc(C(=O)Nc2cc(C)c(OCC(=O)N3CCOCC3)c(C)c2)cc1  -1.36%
30. CCN(CC)CCCN1C(=O)C(O)=C(C(=O)c2cc3ccccc3o2)C1c1ccccn1 (centres undefined)  -1.65%
31. CC[C@@H](CO)C1CC2NC3CC4(c5ccccc5N(C)[C@@H]24)C(O)C31 (some centres undefined)  -2.7%
32. Cc1ccc(NC(=O)CSCC#N)cc1  -3.07%
33. CCOC(=O)Cc1nnc(-c2ccccc2)o1  -3.07%
34. Cc1ccc(-c2csc(/C(C#N)=C/Nc3ccc4c(c3)OCCO4)n2)cc1  -3.12%
35. CS(=O)(=O)NCCNc1ccc(C(F)(F)F)cc1[N+](=O)[O-]  -3.33%
36. Cc1cc(Cl)ccc1N(CC(=O)NCc1ccc2c(c1)OCO2)S(C)(=O)=O  -3.37%
37. CCN(CC)CCOC(=O)c1cccc(OC)c1  -3.6%
38. CCn1c(=O)cc(SCC(=O)N2CCN(c3ccccc3OC)CC2)c2ccccc21  -4.03%
39. Cn1c(=O)c2c(ncn2CC(=O)OCC(=O)NCc2ccc(Cl)cc2)n(C)c1=O  -4.25%
40. O=C(COc1cc(O)c2c(=O)cc(-c3ccccc3)oc2c1)c1ccccc1  -4.52%
41. COP(=O)(NC(=O)C(Cl)(Cl)Cl)OC  -4.54%
42. CC1(C)Oc2ccc3ccc(=O)oc3c2/C(=C/Nc2ccccn2)C1=O  -6.19%
43. N#CCSCC(=O)Nc1ccc(Cl)cc1  -6.68%
44. CCc1ccc(C(=O)COC(=O)c2ccc(-c3nnc(-c4ccccc4)o3)cc2)cc1  -8.3%
45. O=C(CCC(=O)c1cccs1)OCc1nc2ccccc2s1  -8.64%
46. COc1ccc(C2CC(=O)C(C=NCCO)=C(O)C2)cc1OC (centres undefined)  -9.01%
47. Cn1c(SCC(=O)N2CCOCC2)nnc1-c1cnccn1  -10.3%
48. OCCOCCN1CCN(C(c2ccccc2)c2ccc(Cl)cc2)CC1 (centres undefined)  -10.7%
49. Cc1c(NC(=O)/C(=C\c2ccccc2)NC(=O)c2ccccc2)c(=O)n(-c2ccccc2)n1C  -13.7%
